# Inconclusive results are not listed. Where a call stands in place of a potency, no number is given. The source made the active and inactive calls. Calls follow the shape of the dose curve; as a rule, active = well fitted curve in the direction sought with a large enough effect; inconclusive = small, poorly fitted or top-dose-only effect, or another doubt; inactive = no such curve, though single readings can be large; an effect the other way counts as inactive or inconclusive.
# Experiments:
# [1] = target: N-terminal Xaa-Pro-Lys N-methyltransferase 1 (Homo sapiens) (UniProt Q9BV86); assay: qHTS Assay for Inhibitors of N-terminal methyltransferase 1 (NTMT1): LOPAC validation of the NTMT1 SAHH-coupled ThioGlo3 Assay (AID 1347143);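 also: SAH from peptide methylation measured as thiol fluorescence via SAHH coupling and ThioGlo3; nearly all actives have a fitted effect of over 70% in size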
# N-terminal Xaa-Pro-Lys N-methyltransferase 1 (Homo sapiens), sequence (Q9BV86 whole entry, looked up): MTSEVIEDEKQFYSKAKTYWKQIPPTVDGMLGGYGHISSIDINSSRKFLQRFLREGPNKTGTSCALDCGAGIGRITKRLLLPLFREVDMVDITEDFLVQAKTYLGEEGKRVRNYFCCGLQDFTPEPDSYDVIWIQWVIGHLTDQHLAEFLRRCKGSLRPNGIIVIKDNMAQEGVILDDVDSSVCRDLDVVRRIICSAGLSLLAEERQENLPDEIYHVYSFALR
# In short: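 In this qHTS pilot against the LOPAC set, 125nM NTMT1 met compounds tested at multiple concentrations, and fluorescence was normalized to background.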
# [2] = tested on: Zika virus NS2B-NS3 protease (unlinked); assay: Optimization of GU AMC qHTS for Zika virus inhibitors: Unlinked NS2B-NS3 protease assay (AID 1347151); also: nearly all actives have a fitted effect of over 80% in size; also: potency is read from the fitted curve at half-maximal effect
# In short: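 Fluorescence gain (340/450 nm) over 15 min at room temperature, ~20% conversion, gave percent inhibition fitted to a 4-parameter Hill equation; enzyme was unlinked NS2B-NS3 (25 nM final), pH 8.0 Tris buffer.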
# Furin (Homo sapiens) = Furin (Homo sapiens) (UniProt P09958); assay: Furin counterscreen qHTS for Zika virus inhibitors (AID 1347149); also: nearly all actives have a fitted effect of over 70% in size; also: potency is read from the fitted curve at half-maximal effect
# Furin (Homo sapiens), sequence (P09958 whole entry, looked up): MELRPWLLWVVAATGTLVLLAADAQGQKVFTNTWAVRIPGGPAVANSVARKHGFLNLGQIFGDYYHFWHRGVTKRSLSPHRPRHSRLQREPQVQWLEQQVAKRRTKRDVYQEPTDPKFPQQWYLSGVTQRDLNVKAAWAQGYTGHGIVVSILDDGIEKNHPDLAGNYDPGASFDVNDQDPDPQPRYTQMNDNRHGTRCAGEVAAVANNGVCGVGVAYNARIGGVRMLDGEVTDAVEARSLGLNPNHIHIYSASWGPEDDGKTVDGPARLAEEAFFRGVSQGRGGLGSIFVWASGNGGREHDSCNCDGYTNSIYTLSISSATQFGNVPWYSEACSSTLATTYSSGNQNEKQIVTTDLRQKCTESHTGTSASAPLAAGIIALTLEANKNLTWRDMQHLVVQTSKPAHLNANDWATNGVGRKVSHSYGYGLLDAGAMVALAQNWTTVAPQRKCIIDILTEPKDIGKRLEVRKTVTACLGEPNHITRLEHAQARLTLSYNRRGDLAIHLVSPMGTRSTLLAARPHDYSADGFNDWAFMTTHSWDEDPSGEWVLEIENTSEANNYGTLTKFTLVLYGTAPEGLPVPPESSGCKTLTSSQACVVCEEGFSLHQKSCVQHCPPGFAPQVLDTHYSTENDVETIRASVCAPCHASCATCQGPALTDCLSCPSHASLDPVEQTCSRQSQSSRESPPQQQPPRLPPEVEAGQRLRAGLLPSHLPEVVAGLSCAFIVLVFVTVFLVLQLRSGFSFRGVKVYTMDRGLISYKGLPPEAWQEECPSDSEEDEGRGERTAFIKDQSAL
# In short: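 Counterscreen measures cleavage of 2 microM BOC-RVRR-AMC, below its ~15 microM Km, by 5 nM full-length human furin at pH 7.0 after a 15-min compound preincubation. Inhibition derives from the 15-min fluorescence increase at 37C.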
# [3] = tested on: Zika virus NS2B-NS3 protease (unlinked complex); assay: Confirmatory screen GU AMC qHTS for Zika virus inhibitors (AID 1347153); also: nearly all actives have a fitted effect of over 70% in size;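 as to potency: enzyme at 25 nM with substrate at 10 µM below its Km of 18.3 µM; potency is read from the fitted curve at half-maximal effect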
# In short: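 Fluorescence change (ex 340/em 450 nm) over 15 min, ~20% substrate conversion, normalized to no-inhibitor and no-enzyme controls, then Hill-fitted. Unlinked protease at 25 nM; AMC peptide 10 µM.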
# [4] = tested on: Zika virus NS2B-NS3 protease (linked construct); assay: Confirmatory screen NINDS AMC qHTS for Zika virus inhibitors (AID 1347152); also: nearly all actives have a fitted effect of over 70% in size; also: potency is read from the fitted curve at half-maximal effect
# In short: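 IC50s from 4-parameter Hill fits of percent inhibition, based on AMC fluorescence gain (340/450 nm) over 15 min with 10 microM Bz-Nle-KRR-AMC. Enzyme: 1 nM linked NS2B-NS3 in Tris-HCl pH 8.0; 15-min compound preincubation.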
smiles,measurement,setting,value
CCOC(=O)N1CCC(=C2c3ccc(Cl)cc3CCc3cccnc32)CC1,Potency,[1],inactive
same,Potency,[2],inactive
O=C1CCc2cc(OCCCCc3nnnn3C3CCCCC3)ccc2N1,Potency,[1],inactive
same,Potency,[2],inactive
COc1ccccc1-c1cccc(-c2c(O)c3cc(C#N)c(Cl)cc3[nH]c2=O)c1,Potency,Furin (Homo sapiens),inactive
same,Potency,[3],inactive
NS(=O)(=O)c1cc2c(cc1Cl)NC=NS2(=O)=O,Potency,[1],inactive
same,Potency,[2],inactive
CC(=O)Oc1ccccc1C(=O)O,Potency,[2],26.7 µM (active)
CC(C)c1onc(-c2c(Cl)cccc2Cl)c1COc1ccc(/C=C/c2cccc(C(=O)O)c2)c(Cl)c1,Potency,Furin (Homo sapiens),8.55 µM (active)
same,Potency,[4],24.1 µM (active)
same,Potency,[3],24.1 µM (active)
Cc1ccc(N(CC2=NCCN2)c2cccc(O)c2)cc1,Potency,[1],inactive
same,Potency,[2],inactive
Cc1cc(SCc2sc(-c3ccc(C(F)(F)F)cc3)nc2C)ccc1OCC(=O)O,Potency,Furin (Homo sapiens),inactive
same,Potency,[4],19.7 µM (active)
C1COC(NC(C2CC2)C2CC2)=N1,Potency,[1],inactive
same,Potency,[2],inactive
O=C1CCC(N2C(=O)c3ccccc3C2=O)C(=O)N1 (configuration not stated),Potency,[1],inactive
same,Potency,[2],inactive
O=C(O)CCc1ccc(NCc2cccc(Oc3ccccc3)c2)cc1,Potency,[2],inactive
Cc1ccccc1C(OCCN(C)C)c1ccccc1 (configuration not stated),Potency,[1],inactive
same,Potency,[2],inactive
N=c1nc(N2CCCCC2)cc(N)n1O,Potency,[2],inactive
O=C(O)COCCN1CCN(C(c2ccccc2)c2ccc(Cl)cc2)CC1 (configuration not stated),Potency,[2],inactive
Cc1[nH]c(=O)c(C#N)cc1-c1ccncc1,Potency,[4],inactive
same,Potency,[3],inactive
O=C(C1CC1)N1CC[C@@H](Cn2c(-c3ccc(-c4ccc5occc5c4)cc3)nc3cnccc32)C1,Potency,Furin (Homo sapiens),15.2 µM (active)
same,Potency,[4],24.1 µM (active)
same,Potency,[3],24.1 µM (active)
CC(C[N+](C)(C)C)OC(N)=O (configuration not stated),Potency,[1],inactive
same,Potency,[2],inactive
CCCc1nn(C)c2c(=O)[nH]c(-c3cc(S(=O)(=O)N4CCN(C)CC4)ccc3OCC)nc12,Potency,[2],inactive
NC(=O)c1cnccn1,Potency,[1],inactive
same,Potency,[2],inactive
CCC(C)N(C)C(=O)c1cc2ccccc2c(-c2ccccc2Cl)n1 (configuration not stated),Potency,[1],inactive
same,Potency,[2],inactive

# — PubChem BioAssay (NCATS)
